Measured values: PubChem BioAssay (Tox21)
Results filed as inconclusive are left out. Activity calls are given as the source filed them. Unless noted, calls follow the shape of the dose curve; as a rule, active = well fitted curve in the direction sought with a large enough effect in the repeat runs; inconclusive = weak or mixed curves; inactive = no such curve, though single readings can be large; an effect the other way counts as inactive or inconclusive.

Assays:
[1] = target: Androgen receptor (Homo sapiens) (UniProt P10275); assay: qHTS assay to identify small molecule agonists of the androgen receptor (AR) signaling pathway (AID 743036; active = well fitted activation curve with a large enough effect in the signal ratio in the repeat runs, with a control signal flat, not every such curve was filed as active; the % refers to the signal ratio)
How it was run: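 Fluorescence from a beta-lactamase FRET substrate served as read-out in AR-UAS-bla GripTite HEK293 cells. Cells were treated with DMSO-dissolved compounds for 16 h at 37C, then with LiveBLAzer B/G substrate for 2 h at room temperature.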

[2] = target: Androgen receptor (Homo sapiens) (UniProt P10275); assay: qHTS assay to identify small molecule agonists of the androgen receptor (AR) signaling pathway using the MDA cell line (AID 743040; also: nearly all actives have a fitted effect of over 20% in size)
How it was run: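 MDA-kb2 breast carcinoma cells carrying MMTV-luciferase (responsive to AR and GR), plated 5 h then treated 16 h with compounds at 37C, 0% CO2. Read-out was ONE-Glo luminescence after 30 min at room temperature.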

[3] = qHTS assay to identify small molecule antagonists of the androgen receptor (AR) signaling pathway using the MDA cell line - cell viability counter screen (AID 743041; also: nearly all actives have a fitted effect of over 45% in size)
How it was run: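 MDA-kb2 AR-luc cells (MMTV-luciferase, AR/GR responsive) treated with compounds plus R1881 agonist for 16 h at 37C. CellTiter-Fluor added at 15.5 h; fluorescence read after 30 min in the same wells.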

[4] = target: Androgen receptor (Homo sapiens) (UniProt P10275); assay: qHTS assay to identify small molecule antagonists of the androgen receptor (AR) signaling pathway using the MDA cell line (AID 743042; also: nearly all actives have a fitted effect of over 55% in size)
How it was run: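 MDA-kb2 breast carcinoma cells carrying MMTV-luciferase (AR/GR responsive) were co-treated with compounds and the agonist R1881 for 16 h at 37C. Inhibition read as ONE-Glo luminescence; CellTiter-Fluor fluorescence measured in parallel for cytotoxicity.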

[5] = qHTS assay to identify small molecule antagonists of the thyroid receptor (TR) signaling pathway - cell viability counter screen (AID 743064); also: nearly all actives have a fitted effect of over 50% in size
How it was run: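 Fluorescence from CellTiter-Fluor, added after 23.5 h exposure at 37 °C, reported viability of GH3.TRE-Luc cells co-treated with compound and 1 nM T3. Measured in the same wells as the luciferase TR readout.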

[6] = qHTS assay to identify small molecule antagonists of the thyroid receptor (TR) signaling pathway (AID 743065); also: series mostly up to about 70 µM; nearly all actives have a fitted effect of over 55% in size
How it was run: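 GH3.TRE-Luc rat pituitary cells (two TREs driving luciferase) were dosed with compound, then stimulated with 1 nM T3 (final) for 23.5 h at 37 C. ONE-Glo luminescence was the read-out, with CellTiter-Fluor fluorescence as the cytotoxicity counter-screen.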

[7] = test system: thyroid hormone receptor (rat, GH3 cells); assay: qHTS assay to identify small molecule agonists of the thyroid receptor (TR) signaling pathway (AID 743066; calls by dose curve)
[8] = target: Estrogen receptor (Homo sapiens) (UniProt P03372); assay: qHTS assay to identify small molecule antagonists of the estrogen receptor alpha (ER-alpha) signaling pathway (AID 743069; active = well fitted curve in the direction sought with a large enough effect in the signal ratio in the repeat runs, not every such curve was filed as active; the % refers to the signal ratio)
How it was run: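 HEK293 ER-alpha-UAS-bla GripTite cells, held overnight in 2% charcoal-stripped FBS, 5,000 cells/well, preincubated 4 h, then compound plus 17beta-estradiol for 18 h at 37C. Beta-lactamase read by LiveBLAzer B/G FRET substrate, 2 h at room temperature.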

[9] = qHTS assay to identify small molecule antagonists of the estrogen receptor alpha (ER-alpha) signaling pathway - cell viability counter screen (AID 743074; calls by dose curve;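 also: HEK293 cells carrying ER-alpha-UAS-bla reporter stimulated with 17beta-estradiol; nearly all actives have a fitted effect of over 45% in size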)
[10] = target: Estrogen receptor (Homo sapiens) (UniProt P03372); assay: qHTS assay to identify small molecule agonists of the estrogen receptor alpha (ER-alpha) signaling pathway (AID 743075; calls by dose curve)
[11] = target: Estrogen receptor (Homo sapiens) (UniProt P03372); assay: qHTS assay to identify small molecule agonists of the estrogen receptor alpha (ER-alpha) signaling pathway using the BG1 cell line (AID 743079); also: nearly all actives have a fitted effect of over 20% in size
[12] = qHTS assay to identify small molecule antagonists of the estrogen receptor alpha (ER-alpha) signaling pathway using the BG1 cell line (AID 743080; calls by dose curve;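 also: BG1 cells stimulated with 17beta-estradiol alongside compound; series mostly up to about 70 µM; nearly all actives have a fitted effect of over 25% in size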)
How it was run: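 Luminescence from a 4×ERE-luciferase reporter in BG1-Luc-4E2 cells served as read-out. Cells, pre-cultured 5 days in stripped-serum phenol-red-free medium, were exposed to compound with 17beta-estradiol co-stimulation for 21.5 h at 37 C.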

[13] = qHTS assay to identify small molecule antagonists of the estrogen receptor alpha (ER-alpha) signaling pathway using the BG1 cell line - cell viability counter screen (AID 743081);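 also: compound given together with 17beta-estradiol as the ER stimulus; series mostly up to about 70 µM; nearly all actives have a fitted effect of over 45% in size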
Aromatase (Homo sapiens) = Aromatase (Homo sapiens) (UniProt P11511); assay: qHTS assay to identify aromatase inhibitors (AID 743083); also: series mostly up to about 70 µM; nearly all actives have a fitted effect of over 55% in size
[14] = qHTS assay to identify aromatase inhibitors - cell viability counter screen (AID 743084);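 also: cells stimulated with testosterone during compound exposure; nearly all actives have a fitted effect of over 55% in size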
[15] = target: Aryl hydrocarbon receptor (Homo sapiens) (UniProt P35869); assay: qHTS assay to identify small molecule that activate the aryl hydrocarbon receptor (AhR) signaling pathway (AID 743085);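 also: HG2L7.5c1 human HepG2 liver cells with stably integrated DRE-driven firefly reporter; series mostly up to about 70 µM; nearly all actives have a fitted effect of over 15% in size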
How it was run: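 Cell line HG2L7.5c1 (human hepatoma, 20× DRE-luc). Plated, 5 h 37C, compound/DMSO added, 24 h 37C. CellTiter-Fluor 30 min 37C → fluorescence; then ONE-Glo 30 min RT → luminescence.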

[16] = qHTS assay to identify small molecule that activate the aryl hydrocarbon receptor (AhR) signaling pathway - cell viability counter screen (AID 743086);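 also: HepG2 liver cells carrying the AhR DRE luciferase reporter; series mostly up to about 70 µM; nearly all actives have a fitted effect of over 45% in size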
How it was run: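 HepG2-AhR-luc (HG2L7.5c1) cells, 4000/well, treated 24 h at 37 C with compound; viability measured as CellTiter-Fluor fluorescence after 30 min in the same wells as the luciferase read.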

[17] = target: Peroxisome proliferator-activated receptor gamma (Homo sapiens) (UniProt P37231); assay: qHTS assay to identify small molecule agonists of the peroxisome proliferator-activated receptor gamma (PPARg) signaling pathway (AID 743094; active = well fitted activation curve with a large enough effect in the signal ratio in the repeat runs, not every such curve was filed as active; the % refers to the signal ratio)
How it was run: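 Following 5 h plating at 37C, PPARg-bla HEK293H cells receive compound or DMSO for 17 h; fluorescence intensity is recorded after LiveBLAzer B/G loading for 1 h at room temperature.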

[18] = qHTS assay to identify small molecule antagonists of the estrogen related receptor (ERR) signaling pathway - cell viability counter screen (AID 1224818);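 also: series mostly up to about 46 µM; viability measured after 17.5 h of compound exposure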
How it was run: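 In the same ERR cell assay, compound-treated wells (17.5 h, 37 C) were multiplexed with a fluorogenic viability reagent, CellTiter-Fluor, read after 30 min to flag cytotoxic substances.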

[19] = qHTS assay to identify small molecule antagonists of the estrogen related receptor (ERR) signaling pathway (AID 1224819;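 also: luminescence from an ERR-driven luciferase reporter measured with One-Glo reagent; series mostly up to about 46 µM; nearly all actives have a fitted effect of over 50% in size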)
How it was run: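 qHTS in ERR cells, 2,000/well, 1536 format. Cpd (DMSO) added after 6 h settle, 18 h 37 C. One-Glo luminescence, 30 min RT.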

[20] = qHTS assay to identify small molecule agonists of the estrogen related receptor (ERR) signaling pathway (AID 1224820)
How it was run: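 Cells: ERR line from NTP, 2,000/well. Pre-incubation 6 h, 37 C/5% CO2. Compound (DMSO) pin transfer, 18 h 37 C. One-Glo, 30 min RT, luminescence.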

[21] = test system: estrogen-related receptor alpha (ERRalpha) with PGC-1alpha coactivator, human; assay: qHTS assay to identify small molecule antagonists of the estrogen related receptor signaling pathway with the pleiotropic PPARgamma coactivator (PGC) (AID 1224821; calls by dose curve;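 also: series mostly up to about 46 µM; lower luminescence signal means antagonism of PGC/ERR signalling; nearly all actives have a fitted effect of over 50% in size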)
How it was run: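 Luminescent read-out (One-Glo, 30 min at room temperature) following 18 h treatment of PGC/ERR cells at 37 C with compounds delivered in DMSO. Cells had settled 6 h at 37 C/5% CO2 before dosing.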

[22] = qHTS assay to identify small molecule antagonists of the estrogen related receptor signaling pathway with the pleiotropic PPARgamma coactivator (PGC) cell viability counter screen (AID 1224822; also: series mostly up to about 46 µM)
How it was run: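 Compounds in DMSO, with positive and negative controls, were applied to PGC/ERR cells (2,000/well) and left 17.5 h at 37 C before CellTiter-Fluor detection.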

[23] = qHTS assay to identify small molecule agonists of the estrogen related receptor signaling pathway with the pleiotropic PPARgamma coactivator (PGC) (AID 1224823)
How it was run: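 Steps: plate PGC/ERR cells at 2,000 cells/well; incubate 6 h, 37 C/5% CO2; pin-transfer compounds (DMSO); incubate 18 h, 37 C; add One-Glo; 30 min RT; read luminescence.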

[24] = qHTS assay to identify small molecule phospholipidosis (PLD) inducers (AID 1259344; active = well fitted curve in the direction sought with a large enough effect; an effect the other way counts as inactive or inconclusive)
How it was run: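 HepG2 cells, 900/well, treated with compound plus LipidTOX Red for 24 h at 37 C; amiodarone positive and DMSO negative controls. Fixed with paraformaldehyde/Hoechst, then high-content imaging scored LipidTOX pit count and integrated intensity per well and per cell.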

Measured: Potency

Chain of Androgen receptor (Homo sapiens) (P10275 whole entry, looked up): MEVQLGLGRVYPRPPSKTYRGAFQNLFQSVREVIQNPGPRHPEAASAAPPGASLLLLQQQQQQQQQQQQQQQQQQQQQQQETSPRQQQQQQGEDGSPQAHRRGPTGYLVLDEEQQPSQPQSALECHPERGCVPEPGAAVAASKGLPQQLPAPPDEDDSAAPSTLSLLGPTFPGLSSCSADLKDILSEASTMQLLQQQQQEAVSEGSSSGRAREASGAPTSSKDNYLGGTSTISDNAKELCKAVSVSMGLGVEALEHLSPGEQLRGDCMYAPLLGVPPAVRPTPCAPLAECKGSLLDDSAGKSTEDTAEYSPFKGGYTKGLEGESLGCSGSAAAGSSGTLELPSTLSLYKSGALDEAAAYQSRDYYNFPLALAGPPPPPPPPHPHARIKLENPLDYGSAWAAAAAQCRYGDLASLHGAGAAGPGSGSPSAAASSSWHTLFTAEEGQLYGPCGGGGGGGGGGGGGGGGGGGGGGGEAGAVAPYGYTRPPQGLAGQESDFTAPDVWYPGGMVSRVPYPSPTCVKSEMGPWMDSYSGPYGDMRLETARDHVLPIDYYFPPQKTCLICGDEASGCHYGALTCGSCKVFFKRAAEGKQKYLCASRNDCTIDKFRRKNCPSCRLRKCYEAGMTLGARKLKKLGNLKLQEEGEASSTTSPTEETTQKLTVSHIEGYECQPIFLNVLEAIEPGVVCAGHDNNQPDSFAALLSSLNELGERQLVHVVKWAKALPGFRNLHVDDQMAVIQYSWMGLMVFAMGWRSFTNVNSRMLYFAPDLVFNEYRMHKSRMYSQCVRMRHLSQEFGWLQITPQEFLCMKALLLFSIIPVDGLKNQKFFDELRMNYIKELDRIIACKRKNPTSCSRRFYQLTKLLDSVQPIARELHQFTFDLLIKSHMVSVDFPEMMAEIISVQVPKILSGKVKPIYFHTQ
Chain of Estrogen receptor (Homo sapiens) (P03372 whole entry, looked up): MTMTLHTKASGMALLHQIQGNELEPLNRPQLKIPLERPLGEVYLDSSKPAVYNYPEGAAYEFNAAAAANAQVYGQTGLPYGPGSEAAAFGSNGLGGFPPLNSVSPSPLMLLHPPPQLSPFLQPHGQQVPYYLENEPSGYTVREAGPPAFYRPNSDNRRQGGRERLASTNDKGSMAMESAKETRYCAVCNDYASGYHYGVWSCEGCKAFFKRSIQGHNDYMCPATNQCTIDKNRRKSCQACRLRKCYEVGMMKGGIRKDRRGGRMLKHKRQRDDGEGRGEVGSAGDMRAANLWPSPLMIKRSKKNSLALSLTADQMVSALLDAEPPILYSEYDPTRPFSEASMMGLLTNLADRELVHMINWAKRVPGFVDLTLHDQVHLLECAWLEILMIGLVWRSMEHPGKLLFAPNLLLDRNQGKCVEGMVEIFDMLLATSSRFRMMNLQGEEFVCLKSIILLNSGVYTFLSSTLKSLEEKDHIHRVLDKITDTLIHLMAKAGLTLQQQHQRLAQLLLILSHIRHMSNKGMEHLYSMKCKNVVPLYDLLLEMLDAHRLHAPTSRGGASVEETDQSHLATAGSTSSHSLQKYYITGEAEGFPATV
Chain of Aromatase (Homo sapiens) (P11511 whole entry, looked up): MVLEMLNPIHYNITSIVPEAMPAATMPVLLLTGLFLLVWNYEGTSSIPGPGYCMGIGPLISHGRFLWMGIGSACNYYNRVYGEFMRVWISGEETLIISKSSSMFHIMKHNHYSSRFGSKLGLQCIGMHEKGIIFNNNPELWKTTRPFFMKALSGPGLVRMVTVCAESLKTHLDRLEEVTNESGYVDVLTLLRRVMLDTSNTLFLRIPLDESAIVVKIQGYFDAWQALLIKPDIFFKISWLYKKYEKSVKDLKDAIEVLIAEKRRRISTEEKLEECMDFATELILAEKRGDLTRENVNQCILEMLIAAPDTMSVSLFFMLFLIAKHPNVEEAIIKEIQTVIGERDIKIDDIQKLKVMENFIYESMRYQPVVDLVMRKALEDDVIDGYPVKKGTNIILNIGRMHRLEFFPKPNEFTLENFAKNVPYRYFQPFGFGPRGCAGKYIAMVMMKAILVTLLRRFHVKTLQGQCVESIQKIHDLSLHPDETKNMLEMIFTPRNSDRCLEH
Chain of Aryl hydrocarbon receptor (Homo sapiens) (P35869 whole entry, looked up): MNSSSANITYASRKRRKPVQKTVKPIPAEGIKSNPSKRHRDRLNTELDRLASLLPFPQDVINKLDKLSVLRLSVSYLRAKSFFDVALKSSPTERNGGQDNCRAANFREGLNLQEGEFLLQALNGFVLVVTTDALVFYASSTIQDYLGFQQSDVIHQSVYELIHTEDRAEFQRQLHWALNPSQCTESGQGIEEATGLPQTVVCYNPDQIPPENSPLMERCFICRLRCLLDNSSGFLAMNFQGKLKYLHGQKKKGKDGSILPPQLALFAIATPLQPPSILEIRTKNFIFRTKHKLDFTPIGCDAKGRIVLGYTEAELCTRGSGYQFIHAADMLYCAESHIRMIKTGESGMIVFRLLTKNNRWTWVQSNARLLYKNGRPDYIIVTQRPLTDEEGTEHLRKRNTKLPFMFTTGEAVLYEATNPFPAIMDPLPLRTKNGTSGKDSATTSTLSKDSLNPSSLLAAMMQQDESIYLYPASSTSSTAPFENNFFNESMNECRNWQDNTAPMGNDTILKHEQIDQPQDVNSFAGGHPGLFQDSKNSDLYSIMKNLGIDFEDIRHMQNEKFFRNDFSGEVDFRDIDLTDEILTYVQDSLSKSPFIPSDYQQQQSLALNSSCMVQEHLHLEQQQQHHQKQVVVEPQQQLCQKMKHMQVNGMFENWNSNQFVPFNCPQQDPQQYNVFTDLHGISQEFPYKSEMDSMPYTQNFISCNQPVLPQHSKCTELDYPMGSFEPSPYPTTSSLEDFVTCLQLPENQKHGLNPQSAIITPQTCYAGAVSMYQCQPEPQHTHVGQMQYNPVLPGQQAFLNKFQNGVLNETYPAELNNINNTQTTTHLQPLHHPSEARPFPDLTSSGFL
Chain of Peroxisome proliferator-activated receptor gamma (Homo sapiens) (P37231 whole entry, looked up): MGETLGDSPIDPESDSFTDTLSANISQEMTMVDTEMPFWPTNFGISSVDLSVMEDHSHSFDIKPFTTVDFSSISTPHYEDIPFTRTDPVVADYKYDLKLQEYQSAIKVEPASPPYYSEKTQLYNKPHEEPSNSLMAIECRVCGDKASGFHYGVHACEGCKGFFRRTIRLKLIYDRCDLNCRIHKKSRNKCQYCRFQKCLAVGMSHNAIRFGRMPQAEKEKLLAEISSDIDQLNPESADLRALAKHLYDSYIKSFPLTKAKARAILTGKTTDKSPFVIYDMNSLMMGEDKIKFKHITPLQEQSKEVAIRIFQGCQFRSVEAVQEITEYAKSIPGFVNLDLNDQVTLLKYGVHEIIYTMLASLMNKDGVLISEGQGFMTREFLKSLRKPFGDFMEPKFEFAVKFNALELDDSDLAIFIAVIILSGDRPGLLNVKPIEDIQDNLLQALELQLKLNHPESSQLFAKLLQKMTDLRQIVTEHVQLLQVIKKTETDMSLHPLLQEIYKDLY

NC(=O)CN1CC(O)CC1=O (stereo not given)
inactive: all assays above
